Assay results taken from PubChem BioAssay (EPA / NIEHS).
The source made the active and inactive calls. Rule for the calls: active = hit-call score of the fitted dose curve at least 0.9, where 1 is the maximum; inactive = score below 0.9.

Experiments:
Conditions in all cases: mRNA level, 48 h; actives raise or lower the signal
BCL2L11 (gene 10018) = assay: LTEA_HepaRG_BCL2L11: Life Technologies and Expression Analysis (LTEA) Assay for Bcl-2 (BCL2L11) gene using HepaRG (AID 2283473)
Outline: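 Human hepatic HepaRG cultures are treated 48 h with test chemicals (maximum 100 uM, 0.5% DMSO vehicle). Expression of BCL2L11 is measured by qRT-PCR against ACTB, GAPDH and POLR2A, with activity in either direction scored relative to vehicle.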

[1] = read-out: Apolipoprotein A-V (APOA5) gene, APOA5 (gene 116519); assay: LTEA_HepaRG_APOA5: Life Technologies and Expression Analysis (LTEA) Assay for Apolipoprotein A-V (APOA5) gene using HepaRG (AID 2283474)
Outline: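 Concentration-response of APOA5 expression in HepaRG: eight half-log doses to 100 uM, 48 h, qRT-PCR normalized to ACTB/GAPDH/POLR2A, bidirectional fitting with 0.5% DMSO as baseline.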

[2] = read-out: Bcl-2 (BID) gene, BID (gene 637); assay: LTEA_HepaRG_BID: Life Technologies and Expression Analysis (LTEA) Assay for Bcl-2 (BID) gene using HepaRG (AID 2283476)
Outline: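 Duplicate 48 h treatments of HepaRG cells in serum-free induction medium spanned 100 uM downward in half-log steps, 0.5% DMSO. Transcript change quantified by qRT-PCR against three housekeeping genes, fitted up or down versus DMSO.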

Caspase-3 (Homo sapiens) = Caspase-3 (Homo sapiens) (UniProt P42574); assay: LTEA_HepaRG_CASP3: Life Technologies and Expression Analysis (LTEA) Assay for cysteine-aspartic acid protease (CASP3) using HepaRG (AID 2283477)
Chain of Caspase-3 (Homo sapiens) (P42574 whole entry, looked up): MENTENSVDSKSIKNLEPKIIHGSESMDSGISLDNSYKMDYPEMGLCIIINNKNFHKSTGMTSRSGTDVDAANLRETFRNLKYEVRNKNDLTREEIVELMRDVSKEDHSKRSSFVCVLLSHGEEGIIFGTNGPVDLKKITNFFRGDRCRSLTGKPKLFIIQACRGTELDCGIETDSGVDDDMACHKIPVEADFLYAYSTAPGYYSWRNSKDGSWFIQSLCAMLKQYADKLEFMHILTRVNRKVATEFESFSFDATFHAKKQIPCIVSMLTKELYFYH
Outline: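 Transcript-level assay: CASP3 mRNA in human HepaRG after 48 h treatment, eight half-log concentrations from 100 uM in 0.5% DMSO, quantified by qRT-PCR.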

[3] = read-out: cysteine-aspartic acid protease (CASP8), CASP8 (gene 841); assay: LTEA_HepaRG_CASP8: Life Technologies and Expression Analysis (LTEA) Assay for cysteine-aspartic acid protease (CASP8) using HepaRG (AID 2283480)
Outline: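 CASP8 transcript measured by TaqMan qRT-PCR with ACTB/GAPDH/POLR2A normalization, after 48 h chemical exposure of HepaRG cells in serum-free induction medium. Eight concentrations, top 100 uM, half-log steps, 0.5% DMSO vehicle; fits in both directions versus DMSO.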

[4] = read-out: DNA damage-inducible transcript 3 (DDIT3), DDIT3 (gene 1649); assay: LTEA_HepaRG_DDIT3: Life Technologies and Expression Analysis (LTEA) Assay for DNA damage-inducible transcript 3 (DDIT3) using HepaRG (AID 2283488)
Outline: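 DDIT3 transcript was quantified by qRT-PCR with ACTB/GAPDH/POLR2A normalization after 48 h chemical treatment of differentiated HepaRG cells in 0.5% DMSO. Dosing was eight-point, half-log, top 100 uM, duplicate wells. Curves fitted bidirectionally versus DMSO.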

[5] = read-out: Pro-epidermal growth factor (Homo sapiens) (UniProt P01133); assay: LTEA_HepaRG_EGF: Life Technologies and Expression Analysis (LTEA) Assay for Epidermal growth factor (EGF) using HepaRG (AID 2283489)
Outline: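 Concentration-response mRNA assay: HepaRG cells dosed 48 h (max 100 uM, 0.5% DMSO), EGF measured by qRT-PCR and normalized to ACTB/GAPDH/POLR2A.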

[6] = read-out: Early growth response protein 1 (EGR1) transcription factor, EGR1 (gene 1958); assay: LTEA_HepaRG_EGR1: Life Technologies and Expression Analysis (LTEA) Assay for Early growth response protein 1 (EGR1) transcription factor using HepaRG (AID 2283490)
Outline: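 EGR1 transcript levels quantified by qRT-PCR (Fluidigm arrays) against three housekeeping genes after 48 h chemical exposure of HepaRG cells. Eight-point half-log series topping at 100 uM, 0.5% DMSO vehicle, analyzed for gain or loss.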

[7] = read-out: Ezrin (EZR), EZR (gene 7430); assay: LTEA_HepaRG_EZR: Life Technologies and Expression Analysis (LTEA) Assay for Ezrin (EZR) using HepaRG (AID 2283491)
Outline: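 Read-out is EZR transcript level by qRT-PCR, normalized to three housekeeping genes and fitted bidirectionally against the DMSO control. Human HepaRG cells received test chemicals for 48 h at eight half-log concentrations up to 100 uM in 0.5% DMSO.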

[8] = read-out: Cytochrome P450 (CYP24A1), CYP24A1 (gene 1591); assay: LTEA_HepaRG_CYP24A1: Life Technologies and Expression Analysis (LTEA) Assay for Cytochrome P450 (CYP24A1) using HepaRG (AID 2283478)
Outline: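 Gene expression of CYP24A1 by TaqMan qRT-PCR in HepaRG after 48 h treatment, highest concentration 100 uM; activity fitted in both directions relative to DMSO vehicle.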

[9] = read-out: Cytochrome P450 (CYP1A2), CYP1A2 (gene 1544); assay: LTEA_HepaRG_CYP1A2: Life Technologies and Expression Analysis (LTEA) Assay for Cytochrome P450 (CYP1A2) using HepaRG (AID 2283479)
Outline: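 In duplicate wells, HepaRG cultures maintained in 0.5% DMSO were treated 48 h across an 8-point, half-log series topping at 100 uM; phenobarbital (1 mM) served as induction control. Expression was read by qRT-PCR.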

[10] = read-out: Cytochrome P450 (CYP2B6), CYP2B6 (gene 1555); assay: LTEA_HepaRG_CYP2B6: Life Technologies and Expression Analysis (LTEA) Assay for Cytochrome P450 (CYP2B6) using HepaRG (AID 2283481)
Outline: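 Human HepaRG, 48 h dosing, 0.5% DMSO vehicle, top dose 100 uM. CYP2B6 transcript by qRT-PCR, housekeeping-normalized, bidirectional curve fit.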

[11] = read-out: Cytochrome P450 2C19 (Homo sapiens) (UniProt P33261); assay: LTEA_HepaRG_CYP2C19: Life Technologies and Expression Analysis (LTEA) Assay for CYP2C19 using HepaRG (AID 2283482)
Outline: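 Endpoint: CYP2C19 mRNA change, bidirectional fit vs 0.5% DMSO. Cells: HepaRG, 48 h exposure, eight-point series topping at 100 uM. Quantitation: qRT-PCR normalized to ACTB, GAPDH, POLR2A.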

CYP2C8 (gene 1558) = assay: LTEA_HepaRG_CYP2C8: Life Technologies and Expression Analysis (LTEA) Assay for CYP2C8 using HepaRG (AID 2283483)
Outline: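 CYP2C8 expression measured by TaqMan qRT-PCR and normalized to three housekeeping genes. HepaRG cultures were treated for 48 h with an eight-point half-log series topping at 100 uM, vehicle 0.5% DMSO, duplicates; fitted both directions against DMSO.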

CYP2C9 (gene 1559) = assay: LTEA_HepaRG_CYP2C9: Life Technologies and Expression Analysis (LTEA) Assay for CYP2C9 using HepaRG (AID 2283484)
Outline: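 CYP2C9 transcript level, quantified by TaqMan qRT-PCR against three housekeeping genes, was fitted bidirectionally relative to 0.5% DMSO. HepaRG cultures were treated 48 h, in duplicate, at eight half-log concentrations topping at 100 uM.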

CYP2E1 (gene 1571) = assay: LTEA_HepaRG_CYP2E1: Life Technologies and Expression Analysis (LTEA) Assay for CYP2E1 using HepaRG (AID 2283485)
Outline: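 CYP2E1 transcript measured by Fluidigm qRT-PCR against three housekeeping genes in human HepaRG cells treated 48 h (top 100 uM, half-log steps, 0.5% DMSO vehicle). Gain or loss fitted relative to DMSO baseline.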

CYP4A11 (gene 1579) = assay: LTEA_HepaRG_CYP4A11: Life Technologies and Expression Analysis (LTEA) Assay for CYP4A11 using HepaRG (AID 2283486)
Outline: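 Human hepatic HepaRG cultures receive duplicate 48 h exposures across a concentration-response series topping at 100 uM. Expression changes in CYP4A11 are measured by qRT-PCR relative to DMSO controls.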

[12] = read-out: Cytochrome P450 3A4 (Homo sapiens) (UniProt P08684); assay: LTEA_HepaRG_CYP3A4: Life Technologies and Expression Analysis (LTEA) Assay for CYP3A4 using HepaRG (AID 2283487)
Outline: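 HepaRG, 48 h exposure, 8-pt CRC from 100 uM (half-log), 0.5% DMSO, duplicates; serum-free induction medium. Readout: CYP3A4 mRNA, qRT-PCR, ACTB/GAPDH/POLR2A normalization. Bidirectional fit vs DMSO.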

[13] = read-out: Cytochrome P450 3A7 (Homo sapiens) (UniProt P24462); assay: LTEA_HepaRG_CYP3A7: Life Technologies and Expression Analysis (LTEA) Assay for CYP3A7 using HepaRG (AID 2283492)
Outline: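 qRT-PCR of CYP3A7 in HepaRG lysates after 48 h treatment; concentration-response (8 points, max 100 uM) analysed bidirectionally relative to 0.5% DMSO controls.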

[14] = read-out: Apoptosis regulator Bcl-2 (Homo sapiens) (UniProt P10415); assay: LTEA_HepaRG_BCL2: Life Technologies and Expression Analysis (LTEA) Assay for Bcl-2 gene using HepaRG (AID 2283475)
Outline: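 qRT-PCR of BCL2 transcript, normalized to three housekeeping genes (ACTB, GAPDH, POLR2A), after 48 h chemical exposure of HepaRG cells; concentrations top 100 uM with half-log dilutions, 0.5% DMSO vehicle, duplicates; changes up or down fitted relative to vehicle.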

Chain of Cytochrome P450 2C19 (Homo sapiens) (P33261 whole entry, looked up): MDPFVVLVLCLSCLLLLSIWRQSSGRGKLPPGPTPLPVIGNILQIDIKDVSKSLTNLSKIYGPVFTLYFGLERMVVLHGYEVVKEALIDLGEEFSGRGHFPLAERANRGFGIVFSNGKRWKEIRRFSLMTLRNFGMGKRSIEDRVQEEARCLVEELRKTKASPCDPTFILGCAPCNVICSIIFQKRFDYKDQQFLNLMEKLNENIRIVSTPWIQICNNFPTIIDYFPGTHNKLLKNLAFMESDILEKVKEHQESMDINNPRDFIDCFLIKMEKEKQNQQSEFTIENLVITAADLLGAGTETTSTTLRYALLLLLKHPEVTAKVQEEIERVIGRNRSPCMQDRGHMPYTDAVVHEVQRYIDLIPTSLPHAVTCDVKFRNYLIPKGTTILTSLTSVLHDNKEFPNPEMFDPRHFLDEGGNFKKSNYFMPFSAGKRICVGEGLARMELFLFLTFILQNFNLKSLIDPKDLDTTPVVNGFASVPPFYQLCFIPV
Chain of Cytochrome P450 3A4 (Homo sapiens) (P08684 whole entry, looked up): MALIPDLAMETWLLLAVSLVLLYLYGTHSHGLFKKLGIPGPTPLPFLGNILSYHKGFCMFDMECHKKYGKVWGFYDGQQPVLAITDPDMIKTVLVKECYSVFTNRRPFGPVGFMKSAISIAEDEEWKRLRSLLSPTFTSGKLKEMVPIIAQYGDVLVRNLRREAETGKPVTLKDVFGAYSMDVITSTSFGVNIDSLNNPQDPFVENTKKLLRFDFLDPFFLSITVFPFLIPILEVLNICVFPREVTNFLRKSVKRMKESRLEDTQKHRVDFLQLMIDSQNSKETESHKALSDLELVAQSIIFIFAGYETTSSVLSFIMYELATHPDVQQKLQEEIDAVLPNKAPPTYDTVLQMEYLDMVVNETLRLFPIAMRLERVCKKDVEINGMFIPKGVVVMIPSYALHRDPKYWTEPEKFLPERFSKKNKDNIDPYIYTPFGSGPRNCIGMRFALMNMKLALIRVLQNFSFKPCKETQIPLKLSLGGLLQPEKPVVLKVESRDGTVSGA
Chain of Cytochrome P450 3A7 (Homo sapiens) (P24462 whole entry, looked up): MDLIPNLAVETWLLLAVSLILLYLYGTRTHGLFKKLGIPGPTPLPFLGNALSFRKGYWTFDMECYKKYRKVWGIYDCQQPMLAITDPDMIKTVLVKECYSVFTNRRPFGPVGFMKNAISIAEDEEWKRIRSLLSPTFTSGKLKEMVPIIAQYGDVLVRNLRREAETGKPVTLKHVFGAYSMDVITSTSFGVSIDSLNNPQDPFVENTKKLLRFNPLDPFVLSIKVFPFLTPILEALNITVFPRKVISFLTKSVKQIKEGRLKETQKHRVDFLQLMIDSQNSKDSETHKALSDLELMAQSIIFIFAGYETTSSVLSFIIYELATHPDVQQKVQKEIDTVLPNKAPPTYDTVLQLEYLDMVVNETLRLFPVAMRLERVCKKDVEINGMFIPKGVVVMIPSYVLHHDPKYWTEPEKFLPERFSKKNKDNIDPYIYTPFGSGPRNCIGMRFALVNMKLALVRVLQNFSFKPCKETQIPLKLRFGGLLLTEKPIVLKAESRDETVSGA
Chain of Apoptosis regulator Bcl-2 (Homo sapiens) (P10415 whole entry, looked up): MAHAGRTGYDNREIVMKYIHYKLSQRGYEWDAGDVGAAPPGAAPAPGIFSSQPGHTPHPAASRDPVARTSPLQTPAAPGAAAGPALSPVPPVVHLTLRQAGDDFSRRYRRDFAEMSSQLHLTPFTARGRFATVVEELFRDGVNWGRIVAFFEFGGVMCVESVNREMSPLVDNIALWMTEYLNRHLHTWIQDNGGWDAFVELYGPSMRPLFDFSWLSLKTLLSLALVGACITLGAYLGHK

For `Cc1ccc(S(=O)(=O)NC(=O)NN2CCCCCC2)cc1`, which outcome (BCL2L11 (gene 10018)) is on record?
Its outcome is “inactive”.

What about the outcome [1] of the same compound?
Its outcome is “inactive”.

And the outcome [2]?
Its outcome is “inactive”.

What about the outcome (Caspase-3 (Homo sapiens)) of the same compound?
The outcome was “inactive”.

What about the outcome [3] of the same compound?
Its outcome is “inactive”.

What about the outcome [4] of the same compound?
Its outcome is “inactive”.

And the outcome [5]?
The outcome was “inactive”.

What about the outcome [6] of the same compound?
Its outcome is “inactive”.

And the outcome [7]?
Its outcome is “inactive”.

Which results are given for `Cc1nccn1-c1ccc(Sc2cccc(C3(C(N)=O)CCOCC3)c2)cc1`?
AC50 (BCL2L11 (gene 10018)): 3.37 µM (active); AC50 [1]: 11.3 µM (active); outcome [2]: inactive; AC50 (Caspase-3 (Homo sapiens)): 2.48 µM (active); outcome [8]: inactive; AC50 [9]: 18.6 µM (active); AC50 [3]: 28.1 µM (active); AC50 [10]: 9.76 µM (active); AC50 [11]: 10.7 µM (active); AC50 (CYP2C8 (gene 1558)): 12.6 µM (active); AC50 (CYP2C9 (gene 1559)): 12.2 µM (active); AC50 (CYP2E1 (gene 1571)): 6.52 µM (active); AC50 (CYP4A11 (gene 1579)): 4.94 µM (active); AC50 [12]: 13.4 µM (active); AC50 [4]: 4.47 µM (active); AC50 [5]: 32.8 µM (active); AC50 [6]: 21.9 µM (active); outcome [7]: inactive; AC50 [13]: 10.4 µM (active)

Which results are given for `Cc1ncc([C@@H](CCCCCCc2ccc3c(n2)NCCC3)CC(=O)O)cn1`?
outcome (BCL2L11 (gene 10018)): inactive; outcome [1]: inactive; outcome [2]: inactive; outcome (Caspase-3 (Homo sapiens)): inactive; outcome [8]: inactive; outcome [9]: inactive; outcome [3]: inactive; outcome [10]: inactive; outcome [11]: inactive; outcome (CYP2C8 (gene 1558)): inactive; outcome (CYP2C9 (gene 1559)): inactive; AC50 (CYP2E1 (gene 1571)): 50 µM (active); AC50 (CYP4A11 (gene 1579)): 15.7 µM (active); AC50 [12]: 31 µM (active); outcome [4]: inactive; outcome [5]: inactive; outcome [6]: inactive; outcome [7]: inactive; outcome [13]: inactive

For `OCCNCCO`, which outcome (BCL2L11 (gene 10018)) is on record?
Its outcome is “inactive”.

And the outcome [1]?
The outcome was “inactive”.

What about the outcome [14] of the same compound?
The outcome was “inactive”.

And the outcome [2]?
Its outcome is “inactive”.

What about the outcome (Caspase-3 (Homo sapiens)) of the same compound?
The outcome was “inactive”.

What about the outcome [8] of the same compound?
The outcome was “inactive”.

What about the outcome [9] of the same compound?
The outcome was “inactive”.

What about the outcome [3] of the same compound?
Its outcome is “inactive”.

What about the AC50 [10] of the same compound?
Its AC50 is 50 µM (active).

And the AC50 [11]?
The AC50 was 50 µM (active).

And the outcome (CYP2C8 (gene 1558))?
Its outcome is “inactive”.

What about the AC50 (CYP2C9 (gene 1559)) of the same compound?
The AC50 was 50 µM (active).

What about the AC50 (CYP2E1 (gene 1571)) of the same compound?
Its AC50 is 45 µM (active).

And the outcome (CYP4A11 (gene 1579))?
The outcome was “inactive”.

What about the outcome [12] of the same compound?
Its outcome is “inactive”.

And the outcome [4]?
The outcome was “inactive”.

What about the outcome [5] of the same compound?
The outcome was “inactive”.

And the outcome [6]?
The outcome was “inactive”.

What about the outcome [7] of the same compound?
The outcome was “inactive”.

What about the outcome [13] of the same compound?
Its outcome is “inactive”.
